# In PubChem BioAssay AID504339 (National Center for Advancing Translational Sciences (NCATS), 2011):
# Among all 390,000 compounds or so, about 17,000 (4.4%) were called active. About 8% were inconclusive and are not listed. Only a selection was taken, and actives are over-represented in it overall. Unmarked numbers belong to inactive results. Calls come from the whole dose curve; as a rule, active = well fitted inhibition curve with a large enough effect; inconclusive = small, poorly fitted or top-dose-only effect; inactive = no such curve, though single readings can be large or run the other way.
# Target: Lysine-specific demethylase 4A (Homo sapiens) (UniProt O75164)
# Test: qHTS Assay for Inhibitors of JMJD2A-Tudor Domain; note: nearly all actives have a fitted effect of over 50% in size
# Details: AlphaScreen JMJD2A-Tudor / H3K4me3 peptide binding; series mostly up to 114 µM; activity change, negative = inhibition: at the top concentration
# Excerpt: JMJD2A is a jumonji-domain-containing lysine demethylase that uses Fe(II) together with 2-OG to effect oxidative demethylation of histones. Methylation is one of many […] modification that affect epigenetic transcription. […] It is proposed that the functions of JmjD2A binding to the histones, is to maintain marks after they are installed and to spread the modifications by […], establishing a self-propagating cycle for rapid methylation over a large area of chromatin. […] Thus, small molecule targeting of the JMJD2A-tudor domain interaction with its target methylhistone mark is expected to enable sophisticated experiments probing the fine regulatory pathways leading to selective demethylation of a given methyllysine locus based on the methylation state of adjacent histone marks. A quantitative high throughput AlphaScreen has been developed to identify small molecule inhibitors based on a protocol published by NCGC and SGC [4].
# Although AlphaScreen has significant advantages with its utility in a variety of epigenetic target assays, the primary screening data provided in this deposition should be used with caution due to the prevalence of screening artifacts. The top compound concentration tested was high (>100uM) in this assay, which increases number of actives and potential artifacts. An AlphaScreen counterscreen is highly recommended to be run against any putative actives to eliminate non-specific artifacts. Alternatively, one can use other AlphaScreen assays in PubChem to filter out promiscuous hits.
# [1] Lee, J. et al. Distinct binding modes specify the recognition of methylated histone H3K4 and H4K20 by JMJD2A-tudor. Nat Struct Mol Biol. 15(1); 109-11. 2008. PMID: 18084306
# [2] Yasgar, et al. Compound Management for Quantitative High-Throughput Screening. JALA. 2008 Apr;13(2):79-89. PMID: 18496600
# [3] Inglese, et al. Quantitative high-throughput screening: a titration-based approach that efficiently identifies biological activities in large chemical libraries. Proc Natl Acad Sci. 1;103(31):11473-8. 2006. PMID: 16864780
# [4] Quinn et al. A homogeneous method for investigation of methyl-dependent protein-protein interactions in epigenetics. Nucleic Acids Res., 38(2):e11. 2010. PMID: […]
# [5] Baell,Holloway. New substructure filters for removal of pan assay interference compounds (PAINS) from screening libraries and for their exclusion in bioassays. J Med Chem. 53(7):2719-40. 2010. PMID: 20131845
# NIH Molecular Libraries Probe Production Network [MLPCN]
# NIH Chemical Genomics Center [NCGC]
# Structural Genomics Consortium (SGC)
# To each well of a 1,536w plate, 2ul of JMJD2A-Tudor (final 100nM) and 1ul biotinylated histone peptide methylated at Lys4 [b-H3(1-18)K4me3] (final 50nM) were added in 1x PBS buffer, pH 7.4, containing 0.01% Tween-20, using a nanoliter dispenser. Formation of a protein-peptide complex proceeded at room temperature for 30 min. A Kalypsys pin-tool transferred 23nl of library compound solution in DMSO to each well. Following a 30 min incubation of the protein-peptide complex with compounds at room temperature, a mixture of 40 µg/mL each streptavidin-coated donor and nickel chelate acceptor AlphaScreen beads (final 10 µg/mL) was added in a 1ul dispense for a final volume of 4ul, followed by a brief centrifugation (1000 rpm, 1 min). Plates were incubated protected from the light for 20 min at room temperature. Microplates were then read on an EnVision multilabel plate reader using the 1,536 plate HTS AlphaScreen aperture (excitation time 80 ms, measurement time 240 ms).
# % is set by controls: 0 for no effect and ±100 for the full control effect; potency is the fitted concentration of half-maximal effect.
# Chain of Lysine-specific demethylase 4A (Homo sapiens) (O75164 whole entry, looked up, the tested form may be a part): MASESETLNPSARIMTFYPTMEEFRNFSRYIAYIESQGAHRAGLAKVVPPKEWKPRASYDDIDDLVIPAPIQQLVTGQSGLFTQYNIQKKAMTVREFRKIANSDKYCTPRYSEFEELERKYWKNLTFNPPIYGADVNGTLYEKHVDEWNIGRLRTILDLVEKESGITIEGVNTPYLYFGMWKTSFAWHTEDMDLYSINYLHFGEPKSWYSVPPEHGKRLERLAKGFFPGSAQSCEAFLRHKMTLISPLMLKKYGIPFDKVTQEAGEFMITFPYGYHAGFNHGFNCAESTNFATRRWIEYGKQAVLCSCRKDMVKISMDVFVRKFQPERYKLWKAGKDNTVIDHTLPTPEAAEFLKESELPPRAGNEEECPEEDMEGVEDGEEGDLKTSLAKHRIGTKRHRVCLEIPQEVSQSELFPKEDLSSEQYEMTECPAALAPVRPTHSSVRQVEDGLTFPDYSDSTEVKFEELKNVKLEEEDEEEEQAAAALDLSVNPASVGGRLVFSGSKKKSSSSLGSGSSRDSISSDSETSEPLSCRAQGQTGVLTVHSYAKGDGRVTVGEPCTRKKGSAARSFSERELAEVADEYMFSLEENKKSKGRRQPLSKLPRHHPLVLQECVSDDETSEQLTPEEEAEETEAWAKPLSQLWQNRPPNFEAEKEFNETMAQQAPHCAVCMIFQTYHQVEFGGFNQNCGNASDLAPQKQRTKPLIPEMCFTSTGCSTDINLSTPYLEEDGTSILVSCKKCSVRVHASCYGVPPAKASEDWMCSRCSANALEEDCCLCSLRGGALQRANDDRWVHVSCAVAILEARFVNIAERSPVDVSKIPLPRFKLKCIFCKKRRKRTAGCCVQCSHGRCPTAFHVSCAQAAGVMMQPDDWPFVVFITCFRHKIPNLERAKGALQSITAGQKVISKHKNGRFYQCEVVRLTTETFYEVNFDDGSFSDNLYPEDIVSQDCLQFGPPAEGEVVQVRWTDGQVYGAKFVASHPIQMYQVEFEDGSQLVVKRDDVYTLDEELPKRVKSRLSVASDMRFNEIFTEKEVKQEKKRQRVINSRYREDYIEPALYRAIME
Compound,"activity change, negative = inhibition",Potency
COc1ccc2c(c1)CCc1c(C(=O)Nc3cc(C)ccc3O)noc1-2,-14%,–
COCCNC(=O)Nc1ccc2nc(-c3ccco3)c(-c3ccco3)nc2c1,–,20 µM (active)
Cc1ccc(S(=O)(=O)N2CCN(c3nc(-n4cnc5ccccc54)nc4ccccc34)CC2)cc1,-23.4%,–
O=C1CCCc2cc(S(=O)(=O)N3CCCC(C(=O)NCc4ccccc4)C3)ccc2N1 (stereo not given),-0.647%,–
CSc1ccc(CCNC(=O)c2cnn(-c3ccccc3)c2-n2cccc2)cc1,-15.8%,–
COC(=O)c1ccc(N2CCOCC2)c(NC(=O)c2ccc3c(c2)OCCO3)c1,-0.69%,–
CN(C)c1ccc(Nc2c3c4c(cccc4n(C)c2=O)C(=O)c2ccccc2-3)cc1,–,3.55 µM (active)
CN(C)/C=C1/Nc2ccccc2C1=O,–,50.1 µM (active)
Cc1ccc(S(=O)(=O)N(Cc2nc(-c3ccc(Cl)cc3)no2)C2CCCCC2)cc1,13.2%,–
CCCCn1cc(S(=O)(=O)c2ccc(OCC)cc2)c(=O)c2cc(OC)c(OC)cc21,-12.3%,–
Cc1cccc(-n2c(=O)c3c(c4cc(C)ccc4n3C)n(CC(=O)Nc3ccccc3Cl)c2=O)c1,-15.5%,–
CC1=C(c2ccc(C)c(C)c2)S(=O)(=O)NC1=NCc1ccccc1Cl,-22.5%,–
Cc1cccc(-n2ccnc2SCC(=O)Nc2cc(C(F)(F)F)ccc2Cl)c1,-32.9%,–
Cc1nc(N2CCOCC2)c2c(C(=O)NCc3cccc(Cl)c3)c(C)oc2n1,6.15%,–
Cc1cc(/C=C(/C#N)C(=O)Nc2ccc(Cl)cc2)c(C)n1-c1cccnc1,-11.6%,–
CC1CCCN(CC(=O)Nc2cc(Cl)ccc2Oc2ccccc2)C1 (stereo not given),50.3%,–
COc1ccc(CNC(=O)CSCc2nc(-c3ccccc3F)oc2C)cc1,-6.4%,–
O=C(Nc1ccc(S(=O)(=O)Nc2ccccn2)cc1)c1ccccc1,4.86%,–
Cc1ccc(-c2nn3c(=O)cc(CN4CCN(S(=O)(=O)c5ccc(Cl)cc5)CC4)nc3s2)cc1,-0.325%,–
CC(C)(C)OC(=O)N1CCC(c2c(C(=O)NCc3ccccn3)cnn2-c2ccc(F)cc2)CC1,-5.83%,–
CC(C)n1c(=S)[nH]c2cc(C(F)(F)F)ccc21,-16.9%,–
COc1cc(Cl)c(C)cc1Nc1nnc(-n2nc(C)cc2C)c2ccccc12,-0.662%,–
COc1ccccc1-c1nnc(NC(=O)c2cccc(N3C(=O)CCC3=O)c2)o1,–,35.5 µM (active)
CC(C)=CCc1ccc(O)c(=O)cc1C(C)C,–,56.2 µM (active)
Cc1ccc(/C=N/NC(=O)C2=NNC(c3ccccc3)(c3ccccc3)C2)c(O)c1,-7.05%,–

Compound,"activity change, negative = inhibition",Potency
N#Cc1cc([N+](=O)[O-])ccc1Oc1cccc(/C=N/NC(=O)c2ccc(Cl)cc2)c1,3.79%,–
C/C(=N\Nc1ccc(Cl)nn1)c1ccccc1O,-30.3%,–
CC(=O)c1ccc(NC(=O)Cn2c(=O)oc3ccccc32)cc1,-6.82%,–
CCOc1ccc(S(=O)(=O)NCCCn2ccnc2)cc1NC(C)=O,-4.83%,–
COc1ccc(C2Nc3ccc(NC(=O)COC(C)=O)cc3C(=O)N2Cc2ccccc2)cc1COc1ccc(NC(C)=O)cc1 (stereo not given),–,79.4 µM (active)
O=C(NC1CC(=O)N(c2ccc(F)cc2)C1)C1CCCCC1 (stereo not given),-5.84%,–
Cc1cccc(NC(=O)CSc2ncc(-c3ccccc3)[nH]2)c1C,-23.9%,–
CSc1nn(Cc2cccc(C)c2)c(N)c1S(=O)(=O)c1ccccc1,-14.6%,–
Clc1ccc(-n2nnnc2CN2CCCCC2)cc1Cl,6.72%,–
COc1ccc(Cl)cc1-n1c(CCC(=O)O)ccc1-c1ccc(C)cc1,-35.3%,–
CC1CC(C)CN(CCOc2cccc3ccccc23)C1 (stereo not given),-25.8%,–
CCOC(=O)C1CCCN(C(=O)Cn2ncc3c(C)n(Cc4ccc(F)cc4)c(C)c3c2=O)C1 (stereo not given),-21.8%,–
O=C(NC1CC(=O)N(c2ccccc2)C1)c1ccco1 (stereo not given),-14%,–
Cc1ccc(CN2CCC(CNC(=O)c3cnn(-c4ccc(C)cc4)c3C3CCN(C(=O)OC(C)(C)C)CC3)CC2)cc1,-28.8%,–
Cc1ccc2[nH]c(=O)c(-c3nc4c(C)cccn4c3NCc3ccco3)cc2c1,-23.3% [at 11.4 µM],–
COc1ccc(-c2cn3c(n2)sc2cc(C(=O)Nc4ccccc4F)ccc23)cc1,-9.21%,–
CCc1ccc(Nc2n[n+](-c3ccccc3)c(-c3cccc(Cl)c3Cl)s2)cc1,–,56.2 µM (active)
Cc1ccc(-n2c(C)cc(C(=O)CN3C(=O)C(=O)N(C4CCCC4)C3=O)c2C)cc1,–,31.6 µM (active)
COc1cccc(NC(=S)NC(=O)c2c(Cl)c(C)nn2C)c1,–,89.1 µM (active)
CC1=NOC(=O)/C1=C\c1ccccc1,–,25.1 µM (active)
CC1Cc2cc(S(=O)(=O)CCC(=O)Nc3ccc(F)c(Cl)c3)ccc2N1C(=O)C1CC1 (stereo not given),-3.45%,–
COc1cc(C(=O)NCCS(=O)(=O)N2CCN(c3ccccc3)CC2)cc(OC)c1OC,-0.639%,–
O=C(COc1ccccc1F)OCc1cc(=O)n2nc(C3CCCCC3)sc2n1,-14.3%,–
O=C(C1=C(O)C(=O)N(Cc2ccccc2)C1c1cccnc1)c1ccco1 (stereo not given),-11%,–
COc1ccc(CNC(=O)Cc2coc3ccc(C(C)C)cc23)cc1,-7.64%,–
